Records with an inconclusive call do not appear. Calls of active or inactive are those of the source. Calls come from the whole dose curve; as a rule, active = well fitted cell-killing curve with a large enough effect; inconclusive = small, poorly fitted or top-dose-only effect, or effect the other way; inactive = no such curve, though single readings can be large or run the other way.
Test: Quantitative High-Throughput drug screen in 47 multiple myeloma cell lines against the NCATS MIPE library collection: VP6_DJ cell viability assay (AID 1919867); note: nearly all actives have a fitted effect of over 40% in size
Conditions: ATP luminescence, 48 h; series mostly up to 45.8 µM
Procedure, shortened: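 ATP-based CellTiter-Glo luminescence after 48 h drug exposure (37 °C, 5% CO2) of 500 myeloma cells per well. DMSO-only wells set 100% viability, media-only wells 0%; MIPE 4.0 library added by pin tool.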
Potency is the fitted concentration of half-maximal effect.

Compound	Potency
CC1(C)C(=O)N(CCN2CCC(C(=O)c3ccc(F)cc3)CC2)c2ccccc21	4.18 µM (active)
O=c1ccc2ccc(O)c(O)c2o1	11.8 µM (active)
Oc1ccc(-c2nc(-c3ccc(F)cc3)c(-c3ccncc3)[nH]2)cc1	16.6 µM (active)
O=C(NCCO[N+](=O)[O-])c1cccnc1	inactive
Cc1ccc(Nc2nccc(N(C)c3ccc4c(C)n(C)nc4c3)n2)cc1S(N)(=O)=O	16.6 µM (active)
Nc1nc(Cl)nc2c1ncn2[C@H]1C[C@H](O)[C@@H](CO)O1	3.72 µM (active)
COc1c(O)cc2c(c1O)[C@@H]1O[C@H](CO)[C@@H](O)[C@H](O)[C@H]1OC2=O	inactive
Cc1cc(=O)c2c(O)c3c(O)cc(=O)c4c3c3c(cc(O)c1c23)C(C)(C)C=4O	0.469 µM (active)
CN(C)C(=O)[C@H](O)[C@H](Cc1ccccc1)NC(=O)c1cc2cc(Cl)ccc2[nH]1	7.43 µM (active)
COC(=O)N[C@H](C(=O)N[C@@H](Cc1ccccc1)[C@@H](O)CN(Cc1ccc(-c2ccccn2)cc1)NC(=O)[C@@H](NC(=O)OC)C(C)(C)C)C(C)(C)C	20.9 µM (active)
CN(C)[C@@H](CCOc1cccc2ccccc12)c1ccccc1	26.4 µM (active)
CC(=O)NC[C@H]1CN(c2ccc(N3CCOCC3)c(F)c2)C(=O)O1	inactive
Cc1ccc(NC(=O)c2ccc(CN3CCN(C)CC3)cc2)cc1Nc1nccc(-c2cccnc2)n1	23.5 µM (active)
C[C@H](Cn1cnc2c(N)ncnc21)OCP(=O)(O)O	inactive

Reference: PubChem BioAssay (NCATS)
